From PubChem
HP1b binding inh: blocks HP1-beta chromodomain binding to methylated histone tails; P83916; 0.56% of 390,000 active; AlphaScreen HP1-beta / biotin-H3K9me3 peptide binding; Potency, µM (titrated, usually from 114 µM), without a hit: at the top dose activity change, negative = inhibition, usual class: inhibitors; further: nearly all actives have a fitted effect of over 70% in size
Target sequence (P83916 whole entry, looked up): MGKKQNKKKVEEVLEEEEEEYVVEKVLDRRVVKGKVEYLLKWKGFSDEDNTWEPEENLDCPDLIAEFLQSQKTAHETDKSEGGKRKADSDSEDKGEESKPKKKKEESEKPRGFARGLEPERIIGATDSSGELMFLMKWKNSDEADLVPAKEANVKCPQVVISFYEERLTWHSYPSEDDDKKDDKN
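AlphaScreen: HP1-beta (50 nM) preformed 30 min with biotin-H3(1-18)K9me3 peptide (50 nM) in PBS pH 7.4, 0.01% Tween-20. Compound added for 30 min at RT, then streptavidin donor/nickel chelate acceptor beads (10 ug/mL) for 30 min.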
BAZ2B block: BAZ2B (human) inhibition; Potency, µM (top dose mostly 114 µM), inactives show at the highest dose activity change, negative = inhibition, actives largely listed as inhibitors; Q9UIF8; AlphaScreen BAZ2B-H3K14Ac peptide displacement; 4.4% of 360,000 active; further: on the % scale 0 is the no-effect control and ±100 the full control effect; nearly all actives have a fitted effect of over 60% in size
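Complex of BAZ2B and biotin-H3K14Ac (50 nM apiece) forms over 30 min at RT, then faces library compounds up to 110 uM for another 30 min; AlphaScreen beads added, 20 min dark incubation, luminescence read.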
JMJD2A Tudor: JMJD2A Tudor domain (human) inhibition; AlphaScreen JMJD2A-Tudor / H3K4me3 peptide binding; Potency, µM (top dose mostly 114 µM), for inactives: at the highest dose activity change, negative = inhibition, hits mostly inhibitors; AID 504339; 4.4% of 390,000 active; O75164; further: on the % scale 0 is the no-effect control and ±100 the full control effect; nearly all actives have a fitted effect of over 50% in size
G9a block: inhibitors of human histone lysine methyltransferase G9a; Q96KQ7; G9a H3K9 monomethylation, AlphaScreen, 2 h; Potency, µM (top dose mostly 102 µM), for the others: top-dose activity, negative = inhibition, most hits filed as inhibitors; 8.8% of 350,000 active; further: on the % scale 0 is the no-effect control and ±100 the full control effect; nearly all actives have a fitted effect of over 75% in size
Target sequence (Q96KQ7 913-1193 limits assumed): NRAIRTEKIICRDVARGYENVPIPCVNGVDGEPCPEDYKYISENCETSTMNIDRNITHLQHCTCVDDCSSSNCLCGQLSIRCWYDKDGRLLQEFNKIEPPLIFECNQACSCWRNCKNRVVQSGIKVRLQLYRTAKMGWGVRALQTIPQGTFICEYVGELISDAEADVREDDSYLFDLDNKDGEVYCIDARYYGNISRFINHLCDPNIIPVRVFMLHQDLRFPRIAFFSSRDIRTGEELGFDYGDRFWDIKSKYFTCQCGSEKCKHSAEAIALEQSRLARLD
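Step 1: enzyme (final 20 nM) with compound, 15 min RT. Step 2: substrate peptide 500 nM and SAM 20 uM, 2 h RT. Step 3: anti-H3K9me1 antibody and AlphaScreen beads, 10 min, then plate read.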
L3MBTL1 block: blocks human L3MBTL1 | Q9Y468 | Potency, µM (highest dose often 57.1 µM), without a hit: at the highest dose activity, negative = inhibition, actives largely listed as inhibitors | 0.66% of 230,000 active | AlphaScreen L3MBTL1–H3K9me1 peptide binding; further: on the % scale 0 is the no-effect control and ±100 the full control effect; nearly all actives have a fitted effect of over 60% in size
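AlphaScreen proximity signal between nickel-chelate acceptor and streptavidin donor beads (final 10 ug/mL) reports binding of 50 nM L3MBTL1 to 75 nM biotin-H3 K9me1 peptide; complex incubated with compounds 30 min at room temperature; cefsulodin titration as control.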
Starred values were filed as active, the others as inactive; [ ] = remark or other dose. Hits are enriched below; roughly 11% of the tested compounds scored in any of these assays. The call rests on the fitted dose curve; in most records, active means well fitted inhibition curve with a large enough effect; inconclusive means small, poorly fitted or top-dose-only effect; inactive means no such curve, though single readings can be large or run the other way. Potency means the concentration at half of the fitted maximal effect.

For CN1CCc2c1nc1ccccc1c2N=C1CCCN1Cc1ccccc1 the results were HP1b binding inh 3%, BAZ2B block -8%, JMJD2A Tudor 45µM*, G9a block -3%[59 µM] and L3MBTL1 block -1%.
CC(C)CNC(=O)C(=O)NNC(=O)C1CCCCC1 was read as HP1b binding inh 26%, BAZ2B block -5%, JMJD2A Tudor inconclusive, G9a block 20µM* and L3MBTL1 block 6%.
CCOC(=O)c1c(-n2c(C)cc(C=O)c2C)sc2c1CCCC2 was read as HP1b binding inh -30%, BAZ2B block inconclusive, JMJD2A Tudor 56µM*, G9a block inconclusive and L3MBTL1 block -4%.
O=C(O)CC(NC(=S)NCc1ccccc1)C(=O)O (centres undefined) was read as HP1b binding inh 36%, BAZ2B block -16%, JMJD2A Tudor -2% and G9a block inconclusive.
Screening COC1=CC(=O)C(C2CC(=O)c3c(O)cc(O)cc3O2)=CC1=O (centres undefined) returned HP1b binding inh inconclusive and JMJD2A Tudor 79µM*.
CCCC12CN3CC(C)(CN(C1)C3c1ccc(CC)cc1)C2=O (centres undefined) was read as HP1b binding inh 68%, BAZ2B block 4%, JMJD2A Tudor 8% and G9a block inconclusive.
Screening COc1ccccc1CN1CCC(n2nccc2NC(=O)CCc2ccccc2)CC1 returned HP1b binding inh 51%, BAZ2B block -25%, JMJD2A Tudor -26% and G9a block 20%.
Cc1ccc(NC(=O)CCNCc2ccco2)cc1S(=O)(=O)N(C)C was read as HP1b binding inh inconclusive, BAZ2B block 50µM*, JMJD2A Tudor 1.8µM*, G9a block 8.9µM* and L3MBTL1 block -6%.
`Cc1cc(=O)oc2c(C(=O)/C=C\c3cccs3)c(O)ccc12` gave HP1b binding inh -24%, BAZ2B block inconclusive, JMJD2A Tudor inconclusive, G9a block 45µM* and L3MBTL1 block -5%.
Cc1noc(C)c1S(=O)(=O)N(CC(=O)NCc1ccccc1Cl)c1ccc(C(C)C)cc1 was read as HP1b binding inh 41%, JMJD2A Tudor -3% and G9a block 5%[59 µM].
Screening Nc1ccccc1C(=O)C[C@H](N)C(=O)O returned HP1b binding inh 2%, JMJD2A Tudor 18µM* and G9a block 2%[59 µM].
Screening Cc1cc(SCC(=O)c2ccc(O)c(O)c2)n2nc(C)c(-c3ccccc3)c2n1 returned HP1b binding inh 4%, BAZ2B block inconclusive, JMJD2A Tudor -19%[11.4 µM], G9a block 11µM* and L3MBTL1 block -23%.
For Fc1ccccc1CN1CCCCCCC1 the results were HP1b binding inh inconclusive, BAZ2B block 50µM*, JMJD2A Tudor 4µM* and G9a block -50%[12.7 µM].
`Cc1ccc(S(=O)(=O)N(CC(=O)Nc2cccnc2)c2cc(Cl)ccc2C)cc1` gave HP1b binding inh 14%, BAZ2B block inconclusive, JMJD2A Tudor -30% and G9a block -46%[59 µM].
Screening O=c1c(N2CCOCC2)coc2ccccc12 returned HP1b binding inh 91%, BAZ2B block -12%, JMJD2A Tudor -10%, G9a block 3.5µM* and L3MBTL1 block -1%.
O=C(Cc1cccc2ccccc12)NC(=S)Nc1cccc(C(=O)O)c1 was read as HP1b binding inh -16%, BAZ2B block inconclusive, JMJD2A Tudor -23%, G9a block 16µM* and L3MBTL1 block 8%.
For CCCCN(CC)CCCNC(=S)Nc1ccc2nc3n(c(=O)c2c1)CCCCC3 the results were HP1b binding inh 13%, BAZ2B block 3%, JMJD2A Tudor -14%, G9a block 45µM* and L3MBTL1 block 4%.
`CCOC(=O)/C(C#N)=C1\SS/C(=C(/C#N)C(=O)OCC)S1` gave BAZ2B block inconclusive and G9a block 1.6µM*.
For O=C(NCc1ccccc1Br)C1CCCN(C(=O)N2CCOc3ccccc32)C1 (centres undefined) the results were HP1b binding inh 24%, BAZ2B block -1%, JMJD2A Tudor -5% and G9a block -22%[59 µM].
COc1ccc(N2C(=O)CS(=O)(=O)C23C(=O)N(Cc2ccc(F)cc2)c2ccc(C)cc23)cc1 (centres undefined) was read as HP1b binding inh 18%, BAZ2B block -2%[57.1 µM], JMJD2A Tudor -26% and G9a block -27%[59 µM].
For CCOC(=O)c1ccc2c(c1)n(CC)c(/C=C/N(C)c1ccccc1)[n+]2CC the results were HP1b binding inh inconclusive, BAZ2B block inconclusive, JMJD2A Tudor -23%, G9a block 18%[59 µM] and L3MBTL1 block 7%.
Screening Cc1ccc(S(=O)(=O)N2CCCc3cc(NC(=O)c4ccc(C(C)(C)C)cc4)ccc32)cc1 returned HP1b binding inh 54%, BAZ2B block 10%, JMJD2A Tudor -3% and G9a block 8%[59 µM].
`C/C(=N/Nc1cc(-c2ccccc2)nc(-c2ccccc2)n1)c1ccc(O)cc1` gave HP1b binding inh 6%, BAZ2B block -36%, JMJD2A Tudor -33%, G9a block -17%[59 µM] and L3MBTL1 block -15%.
`c1ccc(-c2csc(=Nc3cccnc3)n2CC2CCCO2)cc1` (centres undefined) gave HP1b binding inh -11%, BAZ2B block inconclusive, JMJD2A Tudor inconclusive, G9a block inconclusive and L3MBTL1 block -16%.
CCN1CCN(c2ccc(S(=O)(=O)N3CCOCC3)cc2NC(=O)c2cc(Cl)nc3ccccc23)CC1 was read as HP1b binding inh 13%, BAZ2B block 4%, JMJD2A Tudor -7%, G9a block 45µM* and L3MBTL1 block -3%.
CN(C)c1ccc(C(c2nnnn2C(C)(C)C)N2CCN(C(=O)c3ccco3)CC2)cc1 (centres undefined) was read as HP1b binding inh -16%, BAZ2B block -30%, JMJD2A Tudor -28%, G9a block 10µM* and L3MBTL1 block -4%.
`O=C(c1cc2ccccc2oc1=O)N(Cc1cccs1)Cc1cccs1` gave HP1b binding inh -16%, BAZ2B block 4%, JMJD2A Tudor 28µM*, G9a block 5%[59 µM] and L3MBTL1 block -1%.
Screening Cc1ccc(Cl)cc1NC(=O)Cn1c(=O)n(CCCS(=O)(=O)C2CCCCC2)c(=O)c2ccccc21 returned HP1b binding inh 5%, BAZ2B block inconclusive, JMJD2A Tudor -20% and G9a block -3%[59 µM].
Screening CCCCNC(=O)CSc1nnc(C)c2c(C)n(-c3ccccc3)nc12 returned HP1b binding inh 53%, BAZ2B block -11%, JMJD2A Tudor 0% and G9a block -8%[59 µM].
O=C(COC(=O)c1cccc(Br)c1)NCC1CCCO1 (centres undefined) was read as HP1b binding inh 19%[57 µM], JMJD2A Tudor 3% and L3MBTL1 block 13%.
For Cc1ccc(CN2CCN(C3CCN(C(=O)c4ccc(C)cc4)CC3)C(=O)C2=O)cc1 the results were HP1b binding inh 10%, BAZ2B block 0%, JMJD2A Tudor -15% and G9a block 0%[59 µM].
Oc1ccc(/C=N/N2CCN(C3c4ccccc4-c4ccccc43)CC2)cc1 was read as HP1b binding inh 12%, BAZ2B block -15%, JMJD2A Tudor -19%, G9a block -5% and L3MBTL1 block -18%.
